Source: PubChem BioAssay AID485281 (National Center for Advancing Translational Sciences (NCATS), 2010)
Out of some 350,000 compounds screened, about 260 (0.074%) were called active. Roughly 8% stayed inconclusive and do not appear here. Calls follow the shape of the dose curve; as a rule, active = well fitted inhibition curve with a large enough effect; inconclusive = small, poorly fitted or top-dose-only effect; inactive = no such curve, though single readings can be large or run the other way. Shown is part of a subset that was picked to be rich in actives.

Target: Ferritin light chain (Equus caballus) (UniProt P02791)
Experiment: qHTS Assay for Identification of Novel General Anesthetics; also: nearly all actives have a fitted effect of over 20% in size
Details: apoferritin/1-aminoanthracene competitive binding, fluorescence; series mostly up to 77.5 µM; activity change, negative = displacement: at the top concentration
Description: Source: NIH Chemical Genomics Center [NCGC]
Assay Submitter: Roderic Eckenhoff, University of Pennsylvania
Screening Center PI: Christopher P. Austin, NIH
Probe Development: NIH Chemical Genomics Center [NCGC]
Anesthetic development has remained a largely empirical process. There are growing concerns about the cognitive effects of known general anesthetics and acceleration of the onset of neurodegenerative disease. The compounds' toxicity and multiple specific binding targets in the mammalian brain [4] has made them less attractive as drug leads. In this assay, a GABAergic mimetic model system, apoferritin and a profluorescent 1-aminoanthracene ligand (1-AMA), was used to construct a competitive binding assay for identification of novel general anesthetics. The assay was validated for 1-AMA using other known anesthetics, such as isoflurane (CID:3763) and propofol (CID: 4943), [6].
[1] S.L. Bianchi, T. Tran, C. Liu, S. Lin, Y. Li, J.M. Keller, R.G. Eckenhoff, and M.F. Eckenhoff, Brain and behavior changes in 12-month-old Tg2576 and nontransgenic mice exposed to anesthetics. Neurobiol Aging 29 (2008) 1002-10.
[2] Z. Xie, Y. Dong, U. Maeda, R.D. Moir, W. Xia, D.J. Culley, G. Crosby, and R.E. Tanzi, The inhalation anesthetic isoflurane induces a vicious cycle of apoptosis and amyloid beta-protein accumulation. J Neurosci 27 (2007) 1247-54.
[3] P. Honegger, and J.M. Matthieu, Selective toxicity of the general anesthetic propofol for GABAergic neurons in rat brain cell cultures.
[4] M.F. Eckenhoff, K. Chan, and R.G. Eckenhoff, Multiple specific binding targets for inhaled anesthetics in the mammalian brain. J Pharmacol Exp Ther 300 (2002) 172-9.
[5] C.A. Butts, J. Xi, G. Brannigan, A.A. Saad, S.P. Venkatachalan, R.A. Pearce, M.L. Klein, R.G. Eckenhoff, and I.J. Dmochowski, Identification of a fluorescent general anesthetic, 1-aminoanthracene. Proc Natl Acad Sci U S A 106 (2009) 6501-6.
[6] W.A. Lea, J. Xi, A. Jadhav, L. Lu, C.P. Austin, A. Simeonov, and R.G. Eckenhoff, A high-throughput approach for identification of novel general anesthetics. PLoS One 4 (2009) e7150.
Three uL of reagents (free 1-AMA (50% saturated solution of 1-aminoanthracene
in PBS) in columns 3, 4 as negative control and 1-AMA/apoferritin mixture (10 uM horse-spleen apoferritin in 50% saturated 1-aminoanthracene in PBS) in columns 1, 2, 5-48) was dispensed into 1536-well Greiner black assay plates. Compounds (23 nL) were transferred via Kalypsys pintool equipped with 1,536-pin array (10 nL slotted pins, V&P Scientific, San Diego, CA). Titration of the positive control, propofol, were delivered via pin transfer from separate control plates to the 2nd column of each assay plate. The starting concentration of the control, dissolved in DMSO, was at 160 mM, followed by two-fold dilution points in duplicate, for a total of 16 concentrations. The plates were incubated for 10 min at room temperature, and then read on an EnVision HTS multilabel reader (Perkin-Elmer, Waltham, MA) (end point read, 3 min/plate) using Fura2 BFP excitation filter (380 nm, bandwidth 10 nm) and fluorescein emission filter (535 nm, bandwidth 25 nm) set. A LANCE/DELFIA dichroic mirror with a cutoff wavelength at 400 nm was used to maximize signal accuracy and strength. […] Activity was computed as the normalized fluorescence response relative to free 1-AMA and 1-AMA/apoferritin complex values. […]
% is scaled to controls: 0 for no effect and ±100 for the full control effect; potency is read from the fitted curve at half-maximal effect.

Ferritin light chain (Equus caballus), sequence (P02791 2-175 limits assumed): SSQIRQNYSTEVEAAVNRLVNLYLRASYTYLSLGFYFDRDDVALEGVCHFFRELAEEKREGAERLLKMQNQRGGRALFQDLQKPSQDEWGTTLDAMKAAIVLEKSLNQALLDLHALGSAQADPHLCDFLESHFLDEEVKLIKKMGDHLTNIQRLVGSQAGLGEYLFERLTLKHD

Question: `N[C@@H](Cc1c[nH]c2ccccc12)c1nnc(SCc2c(F)cccc2Cl)o1` was tested. Which Potency did it give?
Answer: Its Potency is 28.2 µM (active).

Question: Which “activity change, negative = displacement” value does the source give for `CCOCCCNC(=O)c1c(NC(=O)c2nc(SC)ncc2Cl)sc2c1CCCC2` here?
Answer: Its value is 173% (inactive).

Question: For `CCc1ccccc1NC(=O)c1sc2nc3c(cc2c1N)CN(Cc1ccccc1)CC3`, which “activity change, negative = displacement” value is on record?
Answer: Its value is 62.1% (inactive).

Question: `C[C@H]1C/C=C/[C@@H]2[C@@H]3O[C@]3(C)[C@@H](C)[C@H]3[C@H](Cc4ccccc4)NC(=O)[C@]32OC(=O)O/C=C/[C@](C)(O)C1=O` was tested. Which “activity change, negative = displacement” value did it give?
Answer: The value was -9.63% (inactive).

Question: For `COC(=O)c1ccccc1NC(=O)c1cc(-c2ccccc2O)no1`, which “activity change, negative = displacement” value is on record?
Answer: The value was 164% (inactive).
